# ± gives the standard deviation of the averaged measurements.
# How the values were obtained:
# Settings in all cases: concentration: 10 µM; 24 h
# HCC1569 [1] = assay: cell number relative to DMSO (% of DMSO); higher = more cells (less growth inhibition / toxicity)
# In short: (§1)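 Compounds were applied at 10 µM for 24 h at 37 °C, in triplicate, to HCC1569 and TDF cells. The cells were then fixed and stained for H1.0, and nuclei were counterstained with DAPI. Nuclear H1.0 intensity or cell number is reported relative to the plate control as a percent, taking the median of replicates. Smoothing for positional effects was applied to HCC1569 values only.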
# TDF [2] = assay: as above
# In short: as §1
# TDF [3] = assay: H1.0 immunofluorescence intensity relative to DMSO (% of DMSO); higher = stronger H1.0 induction, active = 120 or more
# In short: as §1
# HCC1569 [4] = assay: H1.0 immunofluorescence intensity relative to DMSO (% of DMSO); higher = stronger H1.0 induction, active = 140 or more
# In short: as §1
# 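Wherever H1.0 immunofluorescence intensity relative to DMSO is given: TDF is a line of transformed human dermal fibroblasts of mesenchymal origin.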
# 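Wherever cell number relative to DMSO is given: TDF denotes transformed human dermal fibroblasts of mesenchymal origin.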
Structure (SMILES),cell number (HCC1569 [1]),cell number (TDF [2]),H1.0 immunofluorescence intensity (TDF [3]),H1.0 immunofluorescence intensity (HCC1569 [4])
CC(=CC=CC(C)C(=O)O)C1CNC(C(=O)O)C1CC(=O)O (centres undefined) [Domoic acid],101,109,93.6 (inactive),86.3 (inactive)
CC(Cc1ccc2c(c1)OC(C(=O)[O-])(C(=O)[O-])O2)NCC(O)c1cccc(Cl)c1.[Na+].[Na+] (centres undefined),97.5,106,88.7 (inactive),95.9 (inactive)
CC[N+](CC)(CC)CC.[Cl-] [Tetraethylammonium chloride],101,108,90.2 (inactive),108 (inactive)
CN1C2CC(=O)CC1C(O)C2 (centres undefined) [6-Hydroxytropinone],103,111,88.5 (inactive),89.2 (inactive)
CCCCCC=CCC=CCC=CCC=CCCCC(=O)NCC(=O)O [N-arachidonylglycine],101,99.4,98.2 (inactive),99.6 (inactive)
CCN1CC2(OC(=O)c3ccccc3NC(C)=O)CCC(OC)C34C1C(CC23)C1(O)CC(OC)C2CC4C1(O)C2OC (centres undefined) [Lappaconitine],107,103,100 (inactive),94.3 (inactive)
CCCCCCCCCCCCCCCCOCC(COP(=O)([O-])OCC[N+](C)(C)C)OC(C)=O (stereo not drawn) [Enantio-PAF C16],100,106,93.7 (inactive),94 (inactive)
CC(C)(OO)c1ccccc1 [Cumene hydroperoxide],101,113,105 (inactive),99.6 (inactive)
CC(=O)OC1CC2CCC3C(CCC4(C)C3CC([N+]3(C)CCCCC3)C4OC(C)=O)C2(C)CC1[N+]1(C)CCCCC1.[Br-].[Br-] (centres undefined) [Pancuronium bromide],103,96.9,98.8 (inactive),99.5 (inactive)
Clc1ccc(C(c2ccc(Cl)cc2)n2cc[n+](CC(OCc3ccc(Cl)cc3Cl)c3ccc(Cl)cc3Cl)c2)cc1.[Cl-] (centres undefined) [Calmidazolium chloride],17.8,0.84,,95.3 (inactive)
CCNC(=O)C[C@@H]1N=C(c2ccc(Cl)cc2)c2cc(OC)ccc2-n2c(C)nnc21,86.4,71.9,141 (active),198 (active)
CN1CC(NS(=O)(=O)N(C)C)CC2c3cccc4c3c(cn4C)CC21.Cl (centres undefined) [Mesulergine hydrochloride],101,100,93.4 (inactive),94.2 (inactive)
CN1C2CCC1CC(OC(=O)C(CO)c1ccccc1)C2.CN1C2CCC1CC(OC(=O)C(CO)c1ccccc1)C2.O=S(=O)(O)O (centres undefined) [Atropine sulfate],,,91.7 (inactive),88.9 (inactive)
NC(=S)NN=Cc1coc2ccccc2c1=O.[Cl][Cu][Cl],96.2,86,105 (inactive),100 (inactive)
CC1CN(C2CCC(C#N)(c3ccc(F)cc3)CC2)CCC1(C(=O)O)c1ccccc1.Cl (centres undefined) [Levocabastine.HCl],102,103,102 (inactive),115 (inactive)
COc1ccc(O)c(C(C)(C)C)c1,106,107,94.5 (inactive),91.3 (inactive)
CCCN(CCC)C1CCc2ccc(O)cc2C1 (racemic),102,111,88.7 (inactive),95.4 (inactive)
CC1CCC2C(C)C(=O)OC3OC4(C)CCC1C32OO4 (centres undefined) [Artemesinin],102 ± 2.5,97.4 ± 2.2,95.9 (inactive),116 (inactive)

# From the supplement of paper PMC7156485
